Results reported in the supplement of paper PMC7411054.
Structures can show the parent of a compound that is named as a salt.

Experiments:
Assay in all cases: phenotypically active (imaging signature differs from DMSO and reproducible) at any of 0.3-9 uM (binary (1 = active, 0 = inactive)); higher = active
Conditions in all cases: treatment time: 24 h
A549-ACTB-RAB5A = system: A549-ACTB-RAB5A
How it was run: (§1)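 Live-cell features were measured per well and normalised to solvent control wells after fifteen gene-edited A549, HepG2 and WPMY1 reporter lines had been treated for 24 h at 0.3, 1, 3 or 9 µM in four wells each. A condition was deviating when ≥3 of 4 wells sat beyond the 95th percentile of control Euclidean distances. It was reproducible when the median replicate Pearson correlation exceeded the 95th percentile of non-replicates. Phenotypic activity demanded both.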

A549-CANX-COX4 = system: A549-CANX-COX4
How it was run: as §1

A549-GM130-SQSTM1 = system: A549-GM130-SQSTM1
How it was run: as §1

A549-TP53BP1-CLTA = system: A549-TP53BP1-CLTA
How it was run: as §1

A549-TUBA1B-RELA = system: A549-TUBA1B-RELA
How it was run: as §1

HepG2-ACTB-RAB5A = system: HepG2-ACTB-RAB5A
How it was run: as §1

HepG2-CANX-COX4 = system: HepG2-CANX-COX4
How it was run: as §1

HepG2-GM130-SQSTM1 = system: HepG2-GM130-SQSTM1
How it was run: as §1

HepG2-TP53BP1-CLTA = system: HepG2-TP53BP1-CLTA
How it was run: as §1

HepG2-TUBA1B-RELA = system: HepG2-TUBA1B-RELA
How it was run: as §1

WPMY1-ACTB-RAB5A = system: WPMY1-ACTB-RAB5A
How it was run: as §1

WPMY1-CANX-COX4 = system: WPMY1-CANX-COX4
How it was run: as §1

WPMY1-GM130-SQSTM1 = system: WPMY1-GM130-SQSTM1
How it was run: as §1

WPMY1-TP53BP1-CLTA = system: WPMY1-TP53BP1-CLTA
How it was run: as §1

WPMY1-TUBA1B-RELA = system: WPMY1-TUBA1B-RELA
How it was run: as §1

Measured: phenotypically active

CCN1C[C@]2(COC)CC[C@H](O)[C@]34[C@@H]5C[C@H]6[C@H](OC)[C@@H]5[C@](O)(C[C@@H]6OC)[C@](O)([C@H]13)[C@@H](OC)[C@H]24 [Delsoline]
inactive: A549-ACTB-RAB5A 0 | A549-CANX-COX4 0 | A549-GM130-SQSTM1 0 | A549-TP53BP1-CLTA 0 | A549-TUBA1B-RELA 0 | HepG2-ACTB-RAB5A 0 | HepG2-CANX-COX4 0 | HepG2-GM130-SQSTM1 0 | HepG2-TP53BP1-CLTA 0 | HepG2-TUBA1B-RELA 0 | WPMY1-ACTB-RAB5A 0 | WPMY1-CANX-COX4 0 | WPMY1-GM130-SQSTM1 0 | WPMY1-TP53BP1-CLTA 0 | WPMY1-TUBA1B-RELA 0

N#CC(CCN1CCC(C(=O)O)(c2ccccc2)CC1)(c1ccccc1)c1ccccc1 [difenoxin]
inactive: A549-ACTB-RAB5A 0 | A549-CANX-COX4 0 | A549-GM130-SQSTM1 0 | A549-TP53BP1-CLTA 0 | A549-TUBA1B-RELA 0 | HepG2-ACTB-RAB5A 0 | HepG2-CANX-COX4 0 | HepG2-GM130-SQSTM1 0 | HepG2-TP53BP1-CLTA 0 | HepG2-TUBA1B-RELA 0 | WPMY1-ACTB-RAB5A 0 | WPMY1-CANX-COX4 0 | WPMY1-GM130-SQSTM1 0 | WPMY1-TP53BP1-CLTA 0 | WPMY1-TUBA1B-RELA 0

CC1=CC(=O)C2=C(C)C[C@H](O)[C@@H]3[C@H](OC(=O)[C@H]3C)[C@@H]12 [Austricine hydrate]
inactive: A549-ACTB-RAB5A 0 | A549-CANX-COX4 0 | A549-GM130-SQSTM1 0 | A549-TP53BP1-CLTA 0 | A549-TUBA1B-RELA 0 | HepG2-ACTB-RAB5A 0 | HepG2-CANX-COX4 0 | HepG2-GM130-SQSTM1 0 | HepG2-TP53BP1-CLTA 0 | HepG2-TUBA1B-RELA 0 | WPMY1-ACTB-RAB5A 0 | WPMY1-CANX-COX4 0 | WPMY1-GM130-SQSTM1 0 | WPMY1-TP53BP1-CLTA 0 | WPMY1-TUBA1B-RELA 0

Cc1ccc(C[N+](C)(C)C)o1 [5-Methylfurmethiodide]
inactive: A549-ACTB-RAB5A 0 | A549-CANX-COX4 0 | A549-GM130-SQSTM1 0 | A549-TP53BP1-CLTA 0 | A549-TUBA1B-RELA 0 | HepG2-ACTB-RAB5A 0 | HepG2-CANX-COX4 0 | HepG2-GM130-SQSTM1 0 | HepG2-TP53BP1-CLTA 0 | HepG2-TUBA1B-RELA 0 | WPMY1-ACTB-RAB5A 0 | WPMY1-CANX-COX4 0 | WPMY1-GM130-SQSTM1 0 | WPMY1-TP53BP1-CLTA 0 | WPMY1-TUBA1B-RELA 0

C[C@]12Cc3cn[nH]c3C[C@@H]1CC[C@@H]1[C@@H]2CC[C@@]2(C)[C@H]1CC[C@]2(C)O [stanozolol]
inactive: A549-ACTB-RAB5A 0 | A549-CANX-COX4 0 | A549-GM130-SQSTM1 0 | A549-TP53BP1-CLTA 0 | A549-TUBA1B-RELA 0 | HepG2-ACTB-RAB5A 0 | HepG2-CANX-COX4 0 | HepG2-GM130-SQSTM1 0 | HepG2-TP53BP1-CLTA 0 | HepG2-TUBA1B-RELA 0 | WPMY1-ACTB-RAB5A 0 | WPMY1-CANX-COX4 0 | WPMY1-GM130-SQSTM1 0 | WPMY1-TP53BP1-CLTA 0 | WPMY1-TUBA1B-RELA 0

NC(=S)N/N=C/c1coc2ccccc2c1=O
inactive: A549-ACTB-RAB5A 0 | A549-CANX-COX4 0 | A549-GM130-SQSTM1 0 | A549-TP53BP1-CLTA 0 | A549-TUBA1B-RELA 0 | HepG2-ACTB-RAB5A 0 | HepG2-CANX-COX4 0 | HepG2-GM130-SQSTM1 0 | HepG2-TP53BP1-CLTA 0 | HepG2-TUBA1B-RELA 0 | WPMY1-ACTB-RAB5A 0 | WPMY1-CANX-COX4 0 | WPMY1-GM130-SQSTM1 0 | WPMY1-TP53BP1-CLTA 0 | WPMY1-TUBA1B-RELA 0

CC[C@H]1C2C[C@H]3[C@@H]4N(C)c5ccccc5[C@]45C[C@H](C2[C@H]5O)N3[C@@H]1O (stereo not given in full) [Ajmaline]
inactive: A549-ACTB-RAB5A 0 | A549-CANX-COX4 0 | A549-GM130-SQSTM1 0 | A549-TP53BP1-CLTA 0 | A549-TUBA1B-RELA 0 | HepG2-ACTB-RAB5A 0 | HepG2-CANX-COX4 0 | HepG2-GM130-SQSTM1 0 | HepG2-TP53BP1-CLTA 0 | HepG2-TUBA1B-RELA 0 | WPMY1-ACTB-RAB5A 0 | WPMY1-CANX-COX4 0 | WPMY1-GM130-SQSTM1 0 | WPMY1-TP53BP1-CLTA 0 | WPMY1-TUBA1B-RELA 0

COc1c2c(cc3c1OCO3)CC[N+](C)=C2 [Cotarnine chloride]
inactive: A549-ACTB-RAB5A 0 | A549-CANX-COX4 0 | A549-GM130-SQSTM1 0 | A549-TP53BP1-CLTA 0 | A549-TUBA1B-RELA 0 | HepG2-ACTB-RAB5A 0 | HepG2-CANX-COX4 0 | HepG2-GM130-SQSTM1 0 | HepG2-TP53BP1-CLTA 0 | HepG2-TUBA1B-RELA 0 | WPMY1-ACTB-RAB5A 0 | WPMY1-CANX-COX4 0 | WPMY1-GM130-SQSTM1 0 | WPMY1-TP53BP1-CLTA 0 | WPMY1-TUBA1B-RELA 0

NCC1(CC(=O)O)CCCCC1 [gabapentin]
inactive: A549-ACTB-RAB5A 0 | A549-CANX-COX4 0 | A549-GM130-SQSTM1 0 | A549-TP53BP1-CLTA 0 | A549-TUBA1B-RELA 0 | HepG2-ACTB-RAB5A 0 | HepG2-CANX-COX4 0 | HepG2-GM130-SQSTM1 0 | HepG2-TP53BP1-CLTA 0 | HepG2-TUBA1B-RELA 0 | WPMY1-ACTB-RAB5A 0 | WPMY1-CANX-COX4 0 | WPMY1-GM130-SQSTM1 0 | WPMY1-TP53BP1-CLTA 0 | WPMY1-TUBA1B-RELA 0

O[C@H]1[C@H](O)[C@@H](O)CN2CC[C@H](O)[C@H]12 [Castanospermine]
inactive: A549-ACTB-RAB5A 0 | A549-CANX-COX4 0 | A549-GM130-SQSTM1 0 | A549-TP53BP1-CLTA 0 | A549-TUBA1B-RELA 0 | HepG2-ACTB-RAB5A 0 | HepG2-CANX-COX4 0 | HepG2-GM130-SQSTM1 0 | HepG2-TP53BP1-CLTA 0 | HepG2-TUBA1B-RELA 0 | WPMY1-ACTB-RAB5A 0 | WPMY1-CANX-COX4 0 | WPMY1-GM130-SQSTM1 0 | WPMY1-TP53BP1-CLTA 0 | WPMY1-TUBA1B-RELA 0

O=C(O)CC[N+](=O)[O-] [3-Nitropropionic acid]
inactive: A549-ACTB-RAB5A 0 | A549-CANX-COX4 0 | A549-GM130-SQSTM1 0 | A549-TP53BP1-CLTA 0 | A549-TUBA1B-RELA 0 | HepG2-ACTB-RAB5A 0 | HepG2-CANX-COX4 0 | HepG2-GM130-SQSTM1 0 | HepG2-TP53BP1-CLTA 0 | HepG2-TUBA1B-RELA 0 | WPMY1-ACTB-RAB5A 0 | WPMY1-CANX-COX4 0 | WPMY1-GM130-SQSTM1 0 | WPMY1-TP53BP1-CLTA 0 | WPMY1-TUBA1B-RELA 0

CNC(=O)Oc1ccc2c(c1)[C@]1(C)CCN(C)[C@@H]1N2C [Eserine sulfate, physostigmine sulfate]
inactive: A549-ACTB-RAB5A 0 | A549-CANX-COX4 0 | A549-GM130-SQSTM1 0 | A549-TP53BP1-CLTA 0 | A549-TUBA1B-RELA 0 | HepG2-ACTB-RAB5A 0 | HepG2-CANX-COX4 0 | HepG2-GM130-SQSTM1 0 | HepG2-TP53BP1-CLTA 0 | HepG2-TUBA1B-RELA 0 | WPMY1-ACTB-RAB5A 0 | WPMY1-CANX-COX4 0 | WPMY1-GM130-SQSTM1 0 | WPMY1-TP53BP1-CLTA 0 | WPMY1-TUBA1B-RELA 0
